Results taken from PubChem BioAssay.
Activity calls are given as the source filed them.

How the values were obtained:
[1] = system: XIP peptide (Xip251-270) binding; assay: XIP fragment 251-270 binding compounds – biochemical, small-molecule microarray, fluorescence 635/667 nm, 0.1 µg/mL protein, primary screen (AID 1182); conditions: fluorescent protein binding, 635 nm, higher = more signal, called active from +8 up or from −8 down
XIP peptide (Xip251-270) = assay: compounds binding XIP fragment 251-270 – biochemical, small-molecule microarray, fluorescence 635/667 nm, 0.5 µg/mL protein, primary screen (AID 1183); conditions: fluorescence 635 nm, higher = more signal
[2] = blood-stage malaria parasite viability loss – strain 3D7, DAPI fluorescence, 100 nL, primary screen (AID 1184);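 note: parasites grown inside human red blood cells in medium with human serum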; conditions: P. falciparum 3D7 growth, 3 d, higher = more signal
[3] = target: Homeobox protein Hox-A13 (Mus musculus) (UniProt Q62424); assay: disruptors of Hoxa13 oligonucleotide interaction – biochemical, fluorescence polarization, labeled oligonucleotide, primary screen (AID 1185); conditions: Hoxa13:DNA binding, 15 min, higher = more signal, called active from +8 up or from −8 down
Homeobox protein Hox-A13 (Mus musculus), sequence (Q62424 whole entry, looked up): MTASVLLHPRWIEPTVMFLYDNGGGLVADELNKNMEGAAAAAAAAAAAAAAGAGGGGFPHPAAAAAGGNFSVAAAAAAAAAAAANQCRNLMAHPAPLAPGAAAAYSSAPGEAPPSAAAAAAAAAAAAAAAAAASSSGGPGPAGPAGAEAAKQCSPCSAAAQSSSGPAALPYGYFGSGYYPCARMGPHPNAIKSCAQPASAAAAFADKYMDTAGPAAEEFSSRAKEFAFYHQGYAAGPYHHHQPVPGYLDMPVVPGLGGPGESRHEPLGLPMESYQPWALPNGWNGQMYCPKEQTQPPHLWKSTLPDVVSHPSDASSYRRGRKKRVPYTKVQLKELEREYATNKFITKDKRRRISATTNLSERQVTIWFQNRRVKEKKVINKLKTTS

| SMILES | composite z-score [1] | composite z-score (XIP peptide (Xip251-270)) | z-score [2] | z-score [3] |
| --- | --- | --- | --- | --- |
| CCOC(=O)[C@H](Cc1ccccc1)NC(=O)OC1CC(CCC2CC(CC)=NO2)OC2(CCCC(COC(=O)NCCC(C)C)O2)C1 (some centres undefined) | 0.654 (inactive) | 0.527 | -1.04 | -5.07 (inactive) |
| O=c1n(-c2ccccc2)c(=O)n2n1CC[C@@H]1C(=NOCc3ccccc3)[C@H]3O[C@H]3[C@@H](O)[C@@H]12 | -0.368 (inactive) | -0.0725 | -0.557 | -4.06 (inactive) |
| C[C@H]1CC[C@H]2C(=O)O[C@H](COc3ccc(C(C)(C)C)cc3)CN2[C@@H]1c1ccc(Br)cc1 | 1.71 (inactive) | 0.567 | -0.398 | 1.13 (inactive) |
| CC(C)(C)N1C(=O)[C@H]2[C@H]3[C@H](O)C=CC(=O)[C@@H]3CC[C@H]2C1=O | 0.127 (inactive) | 0.16 | -0.0484 | 0.14 (inactive) |
| C[C@@H](c1ccccc1)N1C(=O)[C@H]2[C@H]3[C@H](O)[C@H](O)CC(=NO[C@@H]4O[C@H](CO)[C@@H](O)[C@H](O)[C@H]4O)[C@H]3CC[C@H]2C1=O | -0.0033 (inactive) | 0.216 | -0.648 | -0.285 (inactive) |
| COC(=O)[C@H](C)NC(=O)CCC1CC(OC(=O)NCc2ccc3c(c2)OCO3)CC2(CCCC(COC(=O)NCC3CCCCC3)O2)O1 (some centres undefined) | 0.655 (inactive) | 0.555 | -1.87 | -4.19 (inactive) |
| CC(CCC(=O)OC[C@H]1O[C@H](C#Cc2ccccc2)C=C[C@@H]1Oc1ccc(C)cc1)=NO[C@H](C)c1cn([C@H](CO)Cc2ccccc2)nn1 | 0.157 (inactive) | 0.662 | -0.563 | -2.88 (inactive) |
| C=CC[C@@H]1C=C[C@H](ON=C(C)CCC(=O)OC[C@H]2O[C@H](C#Cc3ccccc3)C=C[C@@H]2Oc2ccc(C)cc2)[C@@H](CO)O1 | 1.18 (inactive) | 0.437 | 0.37 | -4.14 (inactive) |
| COC(=O)CC=C[C@@H](C)[C@@H](C=NOC(C)CN1CCCc2nc(C)c(C)cc21)OC (some centres undefined) | 0.327 (inactive) | 0.274 | 0.004 | -1.24 (inactive) |
| CCN1C(=O)[C@H]2[C@H]3[C@H](O)[C@H](O)CC(=NNC(=O)OCc4ccc(OC)cc4)[C@@H]3CC[C@H]2C1=O | 0.0729 (inactive) | -0.225 | -0.18 | -1.25 (inactive) |
| C=CC[C@@H]1C=C[C@H](ON=C[C@@H](C)[C@H](OCc2ccccc2)C(C)C)[C@@H](CO)O1 | 0.142 (inactive) | 0.256 | 0.395 | -4.51 (inactive) |
| O=C1[C@H]2[C@H]3[C@H](O)[C@H](O)CC(=NOC[C@@H](O)COCc4ccco4)[C@H]3CC[C@H]2C(=O)N1Cc1ccccc1 | -0.227 (inactive) | 0.252 | 0.254 | -2.38 (inactive) |
| CO[C@@H]1C=CCC(=O)N[C@@H](C)C(=O)OC[C@@H](OC)[C@H](C)CCCC(=O)OC[C@H]1C | -0.203 (inactive) | 0.111 | 0.0984 | -0.313 (inactive) |
| COC(=O)CC=C[C@@H](C)[C@@H]1C=C[C@H](O)[C@@H](CO)O1 | 0.0118 (inactive) | -0.518 | 0.247 | -0.235 (inactive) |
| CO[C@@H]1COC(=O)[C@@H](C)COC(=O)[C@@H](C)NC(=O)CC=C[C@@H]1C | 0.0875 (inactive) | 0.304 | -1.52 | -0.701 (inactive) |
| O=C1C[C@@H](O)[C@@H](O)[C@@H]2[C@@H]3C(=O)N(C[C@@H]4CCCO4)C(=O)[C@@H]3CC[C@@H]12 | 0.74 (inactive) | 0.592 | -0.223 | 0.368 (inactive) |
| O=C1C[C@@H](O)[C@@H](O)[C@@H]2[C@@H]3C(=O)N(c4cccc(Oc5ccccc5)c4)C(=O)[C@@H]3CC[C@H]12 | 0.0532 (inactive) | 0.111 | 1.33 | -0.14 (inactive) |
| CCOC(=O)[C@H](Cc1ccccc1)NC(=O)CCC1CC(OC(=O)NCCc2ccc(F)cc2)CC2(CCCC(COC(=O)NCc3ccccc3)O2)O1 (some centres undefined) | 0.501 (inactive) | 0.283 | -1.64 | -2.25 (inactive) |
| COc1ccc(COC(=O)NN=C2C[C@@H](O)[C@@H](O)[C@@H]3[C@@H]4C(=O)N(C5CCCCC5)C(=O)[C@@H]4CC[C@H]23)cc1 | -0.252 (inactive) | -1.02 | -0.336 | -5.48 (inactive) |
| CC(=O)Nc1ccc([C@@H]2N[C@H](C(=O)O)CC[C@H]2C)cc1 | -0.0813 (inactive) | 0.119 | 0.962 | -0.107 (inactive) |
| CCOC(=O)[C@H](CC(C)C)NC(=O)CCC1CC(OC(=O)NCc2cccc3ccccc23)CC2(CCCC(COC(=O)NCc3ccncc3)O2)O1 (some centres undefined) | 1.56 (inactive) | 0.53 | -0.652 | -6.29 (inactive) |
